Data from PubChem BioAssay (Tox21).
Where “and” joins values, the source holds several entries; their conditions need not be identical. Equal values may be shown once. Results filed as inconclusive are left out. Entries that show only a call come without a potency. A number with no mark means an inactive call. Calls of active or inactive are those of the source. Calls follow the shape of the dose curve; as a rule, active = well fitted cell-killing curve with a large enough effect in the repeat runs; inconclusive = weak or mixed curves, or effect the other way; inactive = flat fitted curve, though single readings scatter.

Legend:
[1] = cAMP Responsive Elements (CRE) small molecule antagonists, cell-based qHTS assay: qHTS cell viability counter screen (AID 2060913); also: nearly all actives have a fitted effect of over 40% in size
How it was run: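 Cytotoxicity read in the same wells as the CRE-bla HEK293T antagonist assay: after 3 h compound with 0.25 uM NKH477 final and 2 h beta-lactamase substrate, CellTiter-Glo luminescence measured.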

[2] = cAMP Responsive Elements (CRE) small molecule agonists, cell-based qHTS assay: qHTS cell viability counter screen (AID 2060914); also: nearly all actives have a fitted effect of over 50% in size
How it was run: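 Luminescence read-out (CellTiter-Glo, 30 min RT) of ATP-based viability in CRE-bla HEK 293T cells, run in the same wells as the β-lactamase reporter assay after 3 h compound treatment at 37 °C.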
Potency is read from the fitted curve at half-maximal effect.

SMILES	Potency [1]	Potency [2]	viability change, negative = cytotoxic [1]	activity change, negative = cytotoxicity [2]
CCCCCCCCCOC(=O)CCCCC(=O)OCCCCCCC	inactive	inactive		
NCC1CCC(C(=O)Oc2ccc(CCC(=O)O)cc2)CC1 (stereo unspecified)	inactive	inactive		
CNS(=O)(=O)Cc1ccc2[nH]cc(CCN(C)C)c2c1	inactive	inactive		
Cc1ccccc1N=C(N)Nc1ccccc1C	inactive	inactive		
O=C(c1ccccc1)C1CCC1	inactive	inactive		
CCCCCCCCCCCCCCCCCC(=O)OCC(O)CO (stereo unspecified)	inactive	inactive		
CCCCCCCCCC(C)C=O (stereo unspecified)	inactive	inactive		
CC(C)(CO)C(O)C(=O)NCCCO (stereo unspecified)	inactive	inactive		
S=P(N1CC1)(N1CC1)N1CC1	inactive	inactive		
N[C@@H](CSSC[C@H](N)C(=O)O)C(=O)O			0% [at 0.349 µM]	11.2% [at 0.349 µM]
C=CC(=O)OCCCCCCCC	inactive	inactive		
CCC(=O)O[C@]1(C(=O)SCF)[C@H](C)C[C@H]2[C@@H]3C[C@H](F)C4=CC(=O)C=C[C@]4(C)[C@@]3(F)[C@@H](O)C[C@@]21C	inactive	inactive		
CC(C)(C)CC(C)(C)c1ccc(OCCOCC[N+](C)(C)Cc2ccccc2)cc1	27.3 µM (active) and 29.8 µM (active)	54.4 µM (active) and 29.8 µM (active)		
CCCCCC[C@@H](O)C/C=C\CCCCCCCC(=O)O	inactive	inactive		
CC(C)CC(O)Cc1ccccc1 (stereo unspecified)	inactive	inactive		
Cc1cc(C(C#N)c2ccc(Cl)cc2)c(Cl)cc1NC(=O)c1cc(I)cc(I)c1O (stereo unspecified)	inactive	inactive		
O=C(/C=C/c1ccccc1)OCc1ccccc1	inactive	inactive		
CCNS(=O)(=O)c1ccc(C)cc1	inactive	inactive		
C=CC1CC2C=CC1C2 (stereo unspecified)	inactive	inactive		
CCCCc1cc2ccccc2c(OCCN(C)C)n1	inactive	inactive		
O=C(O)c1ccc(Cl)cc1Cl	inactive	inactive		
CCc1cccc(N(C)C(N)=Nc2cccc3ccccc23)c1	inactive	inactive		

SMILES	Potency [1]	Potency [2]	viability change, negative = cytotoxic [1]	activity change, negative = cytotoxicity [2]
CCCC1CCOC(C)S1 (stereo unspecified)	inactive	inactive		
CCCCCCCCO[C@@H]1O[C@H](CO)[C@@H](O)[C@H](O)[C@H]1O	inactive	inactive		
ON(Cc1ccccc1)Cc1ccccc1	inactive	inactive		
Clc1ccc(C(Cn2ccnc2)OCc2ccsc2Cl)c(Cl)c1 (stereo unspecified)	inactive	inactive		
CCCSS/C(CCO)=C(\C)N(C=O)Cc1cnc(C)nc1N	inactive	inactive		
CC(=O)Nc1ccc(N=Nc2cc(C)ccc2O)cc1	inactive	inactive		
Nc1nnnn1-c1ccccc1	inactive	inactive		
CCN(C(=O)c1cc(C)cc(OC[C@H](C)Nc2ccncc2)c1)C(C)C	inactive	inactive		
CO[Si](OC)(c1ccccc1)c1ccccc1	inactive	inactive		
NC(=O)NC1NC(=O)NC1=O (stereo unspecified)	inactive	inactive		
CC(=O)CC(C)C	inactive	inactive		
Nc1ccccc1[N+](=O)[O-]	inactive	inactive		
CC1=C(/C=C/C(C)=C/C=C/C(C)=C/C(=O)O)C(C)(C)CCC1	inactive	inactive		
OCCOCCOCCOCCO	inactive	inactive		
CC1=C(C)C(=O)C(C(CCCCCC(=O)O)c2ccccc2)=C(C)C1=O (stereo unspecified)	inactive	inactive		
CC(=O)O[C@]1(C(C)=O)CC[C@H]2[C@@H]3C=C(C)C4=CC(=O)CC[C@]4(C)[C@H]3CC[C@@]21C	inactive	inactive		
CC[C@@]1(c2ccccc2)NC(=O)N(C)C1=O	inactive	inactive		
CC(C)Nc1nc(N)nc(Cl)n1	inactive	inactive		
C=C1C2CCC(C2)C1(C)C (stereo unspecified)	inactive	inactive		
O=[N+]([O-])c1cncn1CCN1CCOCC1	inactive	inactive		
CCC(=O)C(=O)CC	inactive	inactive		
